# Only some compounds are listed: those with a hit (about 7.4% of all), similar ones and a draw of the others.
# FLuc modulator: inhibits or activates purified firefly luciferase, miR-21 counter-screen; P08659; purified FLuc, Km substrates, luminescence inhibition; Potency, µM (titrated, usually from 57.5 µM), without a hit: at the highest dose activity change, negative = inhibition, most hits filed as inhibitors; actives 6.9% (n = 360,000);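 further: plate controls were vehicle for no effect and reference inhibitor for full effect; nearly all actives have a fitted effect of over 55% in size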
# Target sequence (P08659 whole entry, looked up): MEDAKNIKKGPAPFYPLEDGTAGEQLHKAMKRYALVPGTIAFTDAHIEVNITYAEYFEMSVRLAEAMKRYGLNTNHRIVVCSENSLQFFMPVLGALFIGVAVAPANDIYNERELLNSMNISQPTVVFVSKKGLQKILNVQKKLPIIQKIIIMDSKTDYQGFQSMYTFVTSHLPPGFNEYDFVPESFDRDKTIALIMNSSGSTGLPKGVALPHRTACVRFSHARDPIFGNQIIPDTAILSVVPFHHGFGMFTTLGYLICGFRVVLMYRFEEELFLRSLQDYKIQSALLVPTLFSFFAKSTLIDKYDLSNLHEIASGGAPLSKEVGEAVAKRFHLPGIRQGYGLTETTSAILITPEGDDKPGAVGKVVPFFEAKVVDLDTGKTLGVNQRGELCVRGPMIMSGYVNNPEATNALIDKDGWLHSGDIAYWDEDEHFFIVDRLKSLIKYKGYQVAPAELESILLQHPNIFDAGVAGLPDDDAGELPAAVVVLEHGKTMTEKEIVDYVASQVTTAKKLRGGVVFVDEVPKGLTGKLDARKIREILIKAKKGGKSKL
#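 Purified P. pyralis luciferase (10nM final) with 10uM D-luciferin and 10uM ATP (Km levels) in 50mM Tris acetate pH 7.5, 10mM Mg acetate, 0.01% Tween-20, 0.05% BSA; qHTS 6-point titration, ~60 µM downward; luminescence read.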
# ELG1 genotox: genotoxicity induction in ELG1-luciferase HEK293T cells; HEK293T ELG1-luciferase reporter, luminescence, 16 h; Potency, µM (top dose mostly 46 µM), inactives show at the highest dose activity change, positive = activation, hits mostly activators; actives 1.3% (n = 330,000); AID 504466; further: % of control where 0% means no effect; nearly all actives have a fitted effect of over 60% in size
#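 ELG1-luciferase HEK293T cells, 2,000/well; compound pinned in; 16 hr, 37 °C, 5% CO2; ONE-Glo, 30 min RT; luminescence on CCD imager.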
# SMN2 splice enh: SMN2 splice variant enhancement; Potency, µM (doses to about 46.1 µM), for the others: at the highest dose activity change, positive = activation, usual class: activators; HEK293 SMN2-luciferase splicing reporter, luminescence, 30-36 h; actives 2.8% (n = 210,000); further: % of control where 0% means no effect; nearly all actives have a fitted effect of over 55% in size
#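 qHTS luciferase splicing reporter: luminescence rises when SMN2 exon 7 is included in transfected HEK293 cells. Compound exposure lasted 30-36 h at 37C, with 4.5 mM final sodium butyrate as control, followed by a ONE-Glo read.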
# NPC1 promoter act: NPC1 promoter activation; Potency, µM (series often up to 9.22 µM), inactives show at the highest dose activation, usual class: activators; Huh7 NPC1 promoter luciferase reporter, 24 h; AID 485313; actives 2.4% (n = 320,000); further: % of control where 0% means no effect; nearly all actives have a fitted effect of over 60% in size
#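 Luminescence from an NPC1 promoter-driven luciferase reporter in stably transfected Huh7 cells was measured after 24 h compound treatment at 37 °C, followed by 10 min ambient incubation with luciferase detection reagent.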
# Rab9 promoter act: activators of Rab9 promoter; AID 485297; actives 2.8% (n = 320,000); Huh7 Rab9 promoter-luciferase reporter, luminescence, 24 h; Potency, µM (highest dose often 9.22 µM), for inactives: top-dose activation, negative = inhibition, hits mostly activators; further: % of control where 0% means no effect; nearly all actives have a fitted effect of over 60% in size
#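 Huh7 cells stably carrying a Rab9 promoter-luciferase reporter, 1500 cells per well in OP-MEM I with 10% FBS, treated with compound 24 hours at 37C. Luciferase activity read by luminescence after 10 minutes with Amplite reagent.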
# Starred values were filed as active, the others as inactive; ? = inconclusive; · = no result shown. The call rests on the fitted dose curve; in most records, active means well fitted curve in the direction sought with a large enough effect; inconclusive means small, poorly fitted or top-dose-only effect, or another doubt; inactive means no such curve, though single readings can be large; an effect the other way counts as inactive or inconclusive. Potency means the concentration at half of the fitted maximal effect.
SMILES,FLuc modulator,ELG1 genotox,SMN2 splice enh,NPC1 promoter act,Rab9 promoter act
C=CCOc1ccc2c(OC)c3ccoc3nc2c1OC,9.53µM*,?,12.6µM*,21.9%,2.4%
c1ccc(-c2noc(-c3ccccc3-c3ccccc3)n2)cc1,-14.5%,-0.1%,-11.0%,-1.8%,-4.6%
CCNC(=O)NC(=O)COC(=O)CCCSc1nc2ccccc2s1,19µM*,2.8%,0.9%,-6.8%,-7.6%
COc1ccc(-c2csc(NC(=S)NC(=O)c3ccco3)n2)cc1,-0.3%,19.6%,?,-3.0%,-1.4%
CCOc1ccc(C(=O)O/N=C(\N)c2ccccn2)cc1,0.0849µM*,?,·,0.1µM*,0.501µM*
Cc1nn(-c2ccc(N3CCCC3)nn2)c(C)c1CCC(=O)NCc1ccccc1F,-8.0%,·,·,·,·
CCN(CC)S(=O)(=O)c1cc(NC(=O)c2n[nH]c(=O)c3ccccc23)ccc1C,23.9µM*,-11.8%,-25.7%,6.1%,?
CCOC(=O)c1cnc2nc(NCc3ccc(OCc4ccccc4)cc3)[nH]n2c1=O,10.7µM*,-2.5%,18.7%,1.7%,2.3%
C[C@H](CO)N1C[C@H](C)[C@@H](CN(C)S(=O)(=O)c2ccc(F)cc2)Oc2ccc(NC(=O)NC3CCCCC3)cc2C1=O,·,-3.2%,·,·,·
Cc1ccccc1Nc1c(-c2ccc(N3CCOCC3)cc2)nc2ccc(Cl)cn12,2.39µM*,·,4.0%,·,·
C=CCNC(=S)NNc1nc2sc3c(c2c(=O)[nH]1)CC(C)(C)OC3,-9.9%,2.1%,·,3.9%,5.1%
CC(Sc1ccc(S(=O)(=O)N2CCCCCC2)cn1)C(N)=O (stereo not given),-3.5%,-0.5%,·,-9.8%,1.5%
CCc1ccc(NC(=O)CCC(=O)c2ccc(C)cc2)cc1,-3.2%,-2.1%,·,-1.6%,-1.6%
COc1cccc(C(=O)Cn2c(NCCO)nc3ccccc32)c1,-1.8%,0.4%,3.8%,-2.3%,0.5%
O=[N+]([O-])c1cccc(N/N=C/c2cc([N+](=O)[O-])ccc2O)c1,?,?,20.4%,?,29.7%
CCS(=O)(=O)N1Cc2ccccc2CC1C(=O)Nc1nc(C)cs1 (stereo not given),19µM*,?,1.3%,25.9%,?
Cc1cc(C(=O)Nc2ccc3c(c2)OCO3)no1,-4.7%,-19.5%,·,-0.2%,0.6%
CN(C)C=Nc1ccc(Cl)c(Cl)c1,-13.1%,1.9%,·,-2.2%,-4.9%
CC(=O)c1ccc(NC(=O)/C=C/c2ccc(C)cc2)cc1,?,10.3%,12.4%,-5.2%,-7.8%
CCN(CC(=O)Nc1ccc2c(c1)OCCO2)C(=O)c1ccc(C(F)(F)F)cc1,?,9.0%,·,1.2%,17.1%
CC(C)OC(=O)CSc1nnc(-c2ccc(Cl)cc2Cl)o1,10.7µM*,-2.6%,17.8%,5.5%,-0.7%
CN(C)S(=O)(=O)Oc1cccc(C(=O)Nc2ccccc2Cl)c1,21.3µM*,?,12.0%,28.4%,5.62µM*
COc1ccc(CCNC(=O)c2nc(SCc3ccc(F)cc3)ncc2Cl)cc1OC,?,·,-38.6%,·,·
COc1ccc(C#Cc2ccc3c(c2)c(=O)c2ccccc2n3C)cc1,12µM*,-3.1%,·,16.1%,14.8%
CC1(C(=O)N2CC3(CC(c4cccc(NC(=O)COc5ccc(Cl)cc5)c4)=NO3)C[C@@H]2C(N)=O)CC1 (stereo not given in full),21.3µM*,-5.5%,·,3.0%,0.3%
C/C(N)=C(/C#N)C(=O)COC(=O)c1cc2c(s1)CCC(C)C2 (stereo not given),16.9µM*,?,20.5%,-2.2%,-2.3%
Cc1cc(C(=O)Nc2ccncc2)c2ccccc2n1,-0.7%,-11.0%,·,-1.8%,1.0%
CCOC(=O)N1CCc2c(sc3c2c(=O)n(CCc2ccccc2)c(=O)n3CC(=O)Nc2ccccc2C)C1,-0.3%,·,-9.5%,·,·
CN1C(=O)/C(=C\C(=O)c2cccs2)c2ccccc21,19µM*,-12.8%,-19.7%,4.0%,-10.2%
